Screens deposited in PubChem BioAssay by National Center for Advancing Translational Sciences (NCATS).
VACV Venus inh: inhibitors of vaccinia virus (Venus reporter) | Vaccinia virus Venus reporter expression, fluorescence | Potency, µM (series often up to 36.5 µM), usual class: inhibitors | 330,000 compounds, 0.46% hits | AID 720580; calls by dose curve; tested in A549 cells; also: nearly all actives have a fitted effect of over 30% in size
VACV mCherry inh: inhibitors of vaccinia virus infection (mCherry reporter signal) | Vaccinia virus mCherry reporter infection, fluorescence | 310,000 compounds, 0.63% hits | AID 720579 | Potency, µM (highest dose often 36.5 µM), usual class: inhibitors; calls by dose curve; tested in A549 cells; also: nearly all actives have a fitted effect of over 35% in size
HCV inh: blocks hepatitis C virus | 340,000 compounds, 3.4% hits | Potency, µM (doses to about 41.8 µM), hits mostly inhibitors | Huh7.5.1 HCVcc-Cre infection, luciferase reporter, 44 h
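Seed cells (1,000/well) for 4 h; treat with compound and infect with HCVcc-Cre, moi about 0.5. Incubate 44 h, then detect luciferase activity.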
FMDV antiviral: antivirals against foot and mouth disease virus. Potency, µM (doses to about 57.9 µM), actives largely listed as inhibitors. FMDV antiviral cell-based qHTS. 410,000 compounds, 1.2% hits. AID 1159524; calls by dose curve; tested in HEK293T cells; also: read-out not given here; nearly all actives have a fitted effect of over 45% in size
Giardia FBPA inh: Giardia lamblia aldolase inhibition; A8B2U2; purified Giardia FBPA; Potency, µM (doses to about 59.6 µM), most hits filed as inhibitors; 290,000 compounds, 0.71% hits; AID 2451; also: nearly all actives have a fitted effect of over 55% in size
Target sequence (A8B2U2 whole entry, looked up): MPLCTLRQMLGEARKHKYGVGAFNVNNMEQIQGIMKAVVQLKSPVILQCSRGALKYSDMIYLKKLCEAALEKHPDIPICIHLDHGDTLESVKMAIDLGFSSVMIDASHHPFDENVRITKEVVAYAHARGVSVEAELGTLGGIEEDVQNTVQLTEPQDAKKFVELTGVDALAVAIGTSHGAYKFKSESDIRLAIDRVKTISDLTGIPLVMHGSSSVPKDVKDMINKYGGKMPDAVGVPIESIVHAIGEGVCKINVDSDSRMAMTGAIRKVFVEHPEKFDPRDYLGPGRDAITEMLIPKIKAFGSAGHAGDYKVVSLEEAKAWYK
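Giardia FBPA (40 nM reagent) was preincubated 10 min at RT with compound (up to 57.5 uM final), then substrate plus GAPDH/TPI/NAD/arsenate coupling system with diaphorase/resazurin was added; resorufin fluorescence (525/598 nm) was read after 20 min.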
HCMV inh: blocks human cytomegalovirus replication. HFF cells, HCMV-luciferase reporter, 72 h; stronger effect = lower value. activity change, negative = inhibition, % at 57.5 µM. 410,000 compounds, 4.5% hits. AID 1259415; in the data active = activity change below about -60%; inconclusive = no clear call, values can overlap the other calls; inactive = above about -39%
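Screen run at 2 compound doses on HFFs infected with reporter HCMV, MOI 1 PFU/cell. Luciferase activity from cell lysates at 72 h post infection gave inhibition relative to buffer-only and Salinomycin wells.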
A number is an active result; n = inactive; u = inconclusive; x = no result shown; [ ] = dose if it differs, or a comment. Rows were chosen to be rich in hits. Some 7.5% of all compounds tested hit in one or more screens of this group. Unless noted, calls follow the shape of the dose curve; as a rule, active = well fitted curve in the direction sought with a large enough effect; inconclusive = small, poorly fitted or top-dose-only effect, or another doubt; inactive = no such curve, though single readings can be large; an effect the other way counts as inactive or inconclusive.

SMILES | VACV Venus inh | VACV mCherry inh | HCV inh | FMDV antiviral | Giardia FBPA inh | HCMV inh
Cc1ccc(-n2ncc(C(=O)NCCN3CCCC3)c2C2CCN(C(=O)OC(C)(C)C)CC2)cc1C | n | n | x | n | x | n
COc1ccc(CN2C(=O)/C(=C/c3ccncc3)SC2=S)cc1 | n | n | u | n | n | -72
Oc1ccc(CCNc2c3ccccc3nc3ccccc23)cc1O | u | u | n | n | n | -100
CNc1nc(-c2ccc(N(C)C)cc2)nc2ccccc12 | u | u | x | n | n | x
c1ccc(-c2ccccc2-c2nc(-c3cccnc3)no2)cc1 | n | n | 11.2µM | n | n | n
O=C(OCC(=O)c1ccc(Cl)cc1Cl)c1cnccn1 | n | n | n | n | n | n
O=C(c1ccccc1)N1CCc2cc(CNS(=O)(=O)c3ccc(Cl)s3)ccc21 | n | n | x | n | x | -70
CCOC(=O)c1c(-c2ccc(OC)cc2)csc1NC(=O)CCN1C(=O)c2ccccc2C1=O | n | n | u | n | n | n
COc1ccc(C(=O)NCC(=O)N2CCN(c3ccc(F)cc3)CC2)cc1 | n | n | n | n | n | -64
Cc1nn(C(=O)c2cccc(F)c2)c(C)c1S(=O)(=O)N1CCCCCC1 | n | n | x | n | x | -91.2
C=CCc1cccc(/C=N/NC(=O)c2ccc3nc[nH]c3c2)c1O | x | x | u | n | x | -101
Cn1c(=O)n(C)c2cc(/C=N/NC(=O)c3ccc(Cl)cc3)ccc21 | n | u | n | n | n | n
CN1CCCN(Cc2nc(-c3ccc(Cl)cc3)no2)CC1 | n | n | u | n | n | n
O=C(N/N=C/c1cnc(N2CCCCC2)s1)c1ccc(C(F)(F)F)cc1 | u | n | 11.2µM | n | n | n
CC(C)C(=O)Nc1nc(-c2ccc3c(c2)CCN3C(=O)C2CC2)cs1 | n | n | u | n | n | n
O=C(CN1CCN(C2CCCCC2)CC1)Nc1ccc(Br)cc1 | n | n | 10µM | n | n | n
CCOC(=O)c1c(NC(=O)COC(=O)c2cc(OC)c(OC)cc2[N+](=O)[O-])sc(C)c1CC | n | n | n | n | n | n
Cc1nn2c(=O)cc(COC(=O)c3ccco3)nc2s1 | n | n | x | n | x | n
Fc1ccc(-c2nnc(NC3=NCCCCC3)o2)cc1 | n | x | n | 10µM | n | -82.9
CC/C(=N\Nc1ccccc1)c1c(O)n(C)c(=O)n(C)c1=O | n | n | n | u | n | n
COc1cc(C2Oc3ccccc3C=C2[N+](=O)[O-])cc(OC)c1OC (stereo not given) | x | x | u | 13µM | n | -104
COc1cc(OC)cc(N(C(=O)C2COc3ccccc3O2)C(C(=O)NC2CCCCC2)c2ccc(O)cc2)c1 (stereo not given) | u | u | u | n | n | -77
CCS(=O)(=O)Nc1cc(C(=O)N2CCC[C@H]2CO)c2c(c1)nc(-c1ccccc1)n2C | n | n | x | n | x | x
Cc1ccsc1C(=O)N(Cc1cc2ccc(F)cc2nc1N1CCC(O)CC1)CC1CCCO1 (stereo not given) | n | n | x | n | x | x
Cn1c[n+](C)cc1-c1ccc(/C(N)=N/O)cc1 | n | n | n | n | n | n
SMILES | VACV Venus inh | VACV mCherry inh | HCV inh | FMDV antiviral | Giardia FBPA inh | HCMV inh
CCn1c2ccccc2c2cc(/C=N/NC(=O)c3cccc(C)c3)ccc21 | n | u | u | n | n | n
CC(=O)c1cccc(-n2nnnc2SCC(=O)Nc2ccccc2N2CCCCC2)c1 | n | n | 14µM | u | n | n
CC(C)(C)n1nnnc1C(C1CC1)N1C(=O)C(=O)c2ccccc21 (stereo not given) | x | x | x | x | x | -77
O=S1(=O)CCO[C@H]2CCCC[C@@H]2N1Cc1ccc(Cl)cc1 | u | 10µM | x | x | x | x
O=C(Nc1ccccc1)c1nc[nH]c1C(=O)N1CCN(c2ccccc2)CC1 | n | n | n | n | x | u
C[C@H](NC(=O)c1[nH]cnc1C(=O)Nc1ccc(CNC(=O)OC(C)(C)C)cc1)C(=O)OCc1ccccc1 | n | u | u | 18µM | n | n
OCCc1ccccc1 | n | n | n | n | n | x
CCN(CC)CCC(c1ccc(N(C)C)cc1)c1c(OC)cc(OC)c2c1OC(=O)CC2c1ccc(OC)cc1 (stereo not given) | x | x | x | x | n | x
NC(=S)n1[nH]c(-c2ccc([N+](=O)[O-])cc2)c(N=Nc2ccc(O)cc2)c1=O | x | x | n | n | n | n
CCc1ccccc1NC(=O)C(=O)c1cc(C)n(-c2ccccc2F)c1C | n | n | x | n | x | n
O=C(CSc1nnc(-c2ccc(S(=O)(=O)N3CCCC3)cc2)o1)NCC1CCCO1 (stereo not given) | 4.47µM | 3.98µM | n | n | n | n
CN1CCCN(Cc2ccc(Cl)cc2Cl)CC1 | n | n | u | x | 20µM | n
O=C(N[C@H]1CC[C@@]23CCCN2C(=O)CCC[C@H]3[C@H]1Cc1ccccc1)c1ccc(C(F)(F)F)cc1 | x | x | x | x | x | n
O=C(NC(=S)Nc1cc(Cl)ccc1O)c1cccc(Br)c1 | n | n | 11µM | n | n | u
CCC1(CC)CCNC1=O | x | x | x | x | n | x
CCCCCC(=O)N1C[C@H](O)[C@@H](n2cc(COC(=O)c3ccccc3)nn2)C[C@@H]1c1ccc(OC)cc1 | n | n | x | n | x | n
COc1ccc(NS(=O)(=O)c2cccc(C(=O)N3CCC3)c2)cc1 | n | n | u | n | x | n
CC(C)C(=O)N1CCN(c2ccccc2NC(=O)c2cccc3ccccc23)CC1 | n | n | u | u | n | -65
CC1(C)C(=O)Nc2ccccc2N1C(=O)COc1ccccc1C#N | n | n | n | n | x | n
OC1(c2ccc(OC(F)F)cc2)CSC(=Nc2cccnc2)N1Cc1ccco1 (stereo not given) | n | n | 11µM | 8.9µM | n | n
CNc1nc(NCc2ccccc2)c2ccccc2n1 | n | n | 11µM | n | u | n
CSc1ccccc1NC(=O)COC(=O)c1ccc(-n2nc(C)cc2C)cc1 | n | n | n | n | x | -106.6
CCc1nc2c(OCCC3CCCCC3)cccn2c1N(C)C(=O)c1cccs1 | n | n | x | 28.2µM | x | n
CC(/C=N/NC(=O)c1cc(C(C)(C)C)[nH]n1)=C\c1ccccc1 | n | x | 14µM | n | n | n
COc1ccc2c(c1)O[C@H](c1ccc3c(c1)OCO3)[C@@H](OC(=O)NCc1ccco1)C2=O | x | x | x | x | n | x
SMILES | VACV Venus inh | VACV mCherry inh | HCV inh | FMDV antiviral | Giardia FBPA inh | HCMV inh
COc1cc(CN2CCCC(C(=O)c3ccccc3SC)C2)cc(OC)c1 (stereo not given) | x | x | 11µM | n | n | n
O=C(CN1CCCCCC1)Nc1ccc(Br)cc1 | n | n | x | n | n | n
COc1cc(CNc2ccc3[nH]c(=O)[nH]c3c2)cc(Br)c1OCC(=O)NC(C)(C)C | x | x | u | u | n | -70.7
O=c1[nH]c(=O)n(Cc2ccco2)c2c1C(C(F)(F)F)(C(F)(F)F)N=C(CCc1ccccc1)N2 | x | x | u | n | n | n
CCCCn1c(O)c(C(CC)=Nc2ccc(OC)cc2OC)c(=O)[nH]c1=O | x | x | u | 17.8µM | n | n
O=C(NC1CCCCC1)c1n[nH]c2c1CCCCC2 | n | n | n | 14.1µM | x | n
